From PubChem BioAssay come the findings set out here.

Experiment [1] can be described thus: HepG2 liver cancer cell viability effects, profiling panel, resazurin fluorescence, 24 h, PK04 Diversity Set (AID 1172). Particulars: higher = more signal.
A short description of experiment [2]: basal S. cerevisiae growth modulation, no modifier, primary screen, OD600, strain BY4716, 24 h, basal condition (AID 1173). Particulars: OD600, 24 h, higher = more signal, called active from +8 up or from −8 down.
The nature of experiment [3]: MM1S myeloma cell viability, profiling panel, resazurin fluorescence, basal, 24 h, PK04 Diversity Set (AID 1174).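 Further: MM1S multiple myeloma cell line.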 As to conditions: higher = more signal, called active from +8 up or from −8 down. Background: Resazurin is reduced to fluorescent resorufin, in cell work by metabolically active cells.
Experiment [4] addresses Dihydroorotate dehydrogenase (quinone), mitochondrial (Plasmodium falciparum (isolate 3D7)) (UniProt Q08210). Put plainly: PfDHODH enzyme inhibitors, primary screen, biochemical, C-terminal His tag, absorbance 600 nm (AID 1175).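 Further: recombinant parasite enzyme with a five histidine tag at its C terminus.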 As to conditions: DCIP absorbance 600 nm, higher = more signal, called active from +8 up or from −8 down.
Experiment [5] can be described thus: P. aeruginosa biofilm formation inhibitors, primary screen, strain PAO1, LB-PBS medium, absorbance 600 nm (AID 1176). As to conditions: P. aeruginosa PAO1 growth/biofilm, A600, 12 h; higher = more signal.
Experiment [6] is described as follows: S. cerevisiae RM11-1a growth modifiers, primary screen, strain RM11-1a, OD600, basal, 24 h (AID 1177).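 Further: cultures grown under basal conditions with no added stressor.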 Particulars: OD600, 24 h, higher = more signal, called active from +8 up or from −8 down.
Experiment [7] can be described thus: E. coli acrAB mutant growth effects, primary screen, E. coli filamentation inducers, strain DRC39, OD650, 24 h (AID 1178).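 Further: growth measured as culture turbidity by optical density at 650 nm.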 Particulars: higher = more signal, called active from +8 up or from −8 down.
The nature of experiment [8]: E. coli acrAB mutant growth effects, primary screen, E. coli filamentation inducers, strain DRC39, OD650, 48 h (AID 1179).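 Further: screen aims at cell division blockers that make cells filament.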 As to conditions: E. coli DRC39 delta-acrAB growth, higher = more signal, called active from +8 up or from −8 down.
Experiment [9] can be described thus: RPMI8226 myeloma cell viability, profiling panel, resazurin fluorescence, basal, 24 h, PK04 Diversity Set (AID 1180).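 Further: RPMI8826 multiple myeloma cell line at 5000 cells per well.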 As to conditions: higher = more signal.
Experiment [10] addresses E3 ubiquitin-protein ligase XIAP (Homo sapiens) (UniProt P98170). Put plainly: XIAP binders, primary screen, biophysical, small-molecule microarray, fluorescence 635 nm (AID 1181).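 Further: score merges 667 nm emission and signal to noise over triplicate slides.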 As to conditions: small-molecule microarray binding, higher = more signal.
Experiment [11] has as its system XIP peptide (Xip251-270) binding. Kind of experiment: small-molecule binders of XIP peptide, primary screen, biochemical, small-molecule microarray, fluorescence 635/667 nm, 0.1 µg/mL protein (AID 1182). As to conditions: fluorescent protein binding, 635 nm, higher = more signal, called active from +8 up or from −8 down.
The test system of a further experiment is XIP peptide (Xip251-270). Put plainly: small-molecule binders of XIP peptide, primary screen, biochemical, small-molecule microarray, fluorescence 635/667 nm, 0.5 µg/mL protein (AID 1183). Particulars: small-molecule microarray binding, fluorescence 635 nm; higher = more signal.
The nature of experiment [12]: Plasmodium falciparum growth inhibition, primary screen, strain 3D7, DAPI fluorescence, 100 nL (AID 1184).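 Further: parasites grown inside human red blood cells in medium with human serum.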 Particulars: P. falciparum 3D7 growth, 3 d, higher = more signal.
The target of experiment [13] is Homeobox protein Hox-A13 (Mus musculus) (UniProt Q62424). Kind of experiment: inhibitors of HoxA13-DNA binding, primary screen, biochemical, fluorescence polarization, labeled oligonucleotide (AID 1185). Particulars: 15 min, higher = more signal, called active from +8 up or from −8 down. (In general: Fluorescence polarisation rises when a labelled molecule tumbles more slowly, as on binding a larger partner.)
Homeobox protein Hox-A13 (Mus musculus), sequence (Q62424 whole entry, looked up): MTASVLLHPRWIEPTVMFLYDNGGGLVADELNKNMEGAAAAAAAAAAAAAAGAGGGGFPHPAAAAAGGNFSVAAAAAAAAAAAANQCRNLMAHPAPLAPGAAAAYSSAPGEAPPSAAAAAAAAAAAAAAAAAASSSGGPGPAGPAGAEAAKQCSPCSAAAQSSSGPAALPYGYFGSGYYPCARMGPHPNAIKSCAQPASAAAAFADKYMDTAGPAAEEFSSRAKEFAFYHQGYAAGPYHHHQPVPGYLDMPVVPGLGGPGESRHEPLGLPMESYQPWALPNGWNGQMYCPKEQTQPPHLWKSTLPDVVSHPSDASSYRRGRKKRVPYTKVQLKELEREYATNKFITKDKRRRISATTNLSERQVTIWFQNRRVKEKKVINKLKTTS

A short description of experiment [14]: inhibitors of hydroxyurea-induced Chk1 phosphorylation, primary screen, imaging, HeLa, phospho-Chk1 antibody, percent positive cells (AID 1186). Particulars: hydroxyurea-induced phospho-Chk1 immunofluorescence imaging, higher = more signal.
Experiment [15] in a line: inhibitors of hydroxyurea-induced Chk1 phosphorylation, primary screen, imaging, HeLa, phospho-Chk1 nuclear intensity (AID 1187). Particulars: hydroxyurea-induced phospho-Chk1 immunofluorescence imaging, higher = more signal.

Structures are written as SMILES. Activity calls are given as the source filed them. Unless noted, how the calls were made is not given here.

E3 ubiquitin-protein ligase XIAP (Homo sapiens), sequence (P98170 whole entry, looked up): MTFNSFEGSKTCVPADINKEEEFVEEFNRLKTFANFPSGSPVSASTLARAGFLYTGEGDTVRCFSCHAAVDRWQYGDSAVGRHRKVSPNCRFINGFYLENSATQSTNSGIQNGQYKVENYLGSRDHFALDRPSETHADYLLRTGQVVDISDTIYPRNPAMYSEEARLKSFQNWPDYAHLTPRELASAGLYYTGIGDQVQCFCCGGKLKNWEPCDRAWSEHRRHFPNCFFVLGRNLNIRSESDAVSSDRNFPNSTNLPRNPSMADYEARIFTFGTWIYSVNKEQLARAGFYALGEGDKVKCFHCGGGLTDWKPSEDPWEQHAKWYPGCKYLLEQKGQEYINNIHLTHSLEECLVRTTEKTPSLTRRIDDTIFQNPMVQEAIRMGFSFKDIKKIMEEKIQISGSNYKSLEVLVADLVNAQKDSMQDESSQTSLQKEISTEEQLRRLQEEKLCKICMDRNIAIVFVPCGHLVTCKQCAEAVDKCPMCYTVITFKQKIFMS
Dihydroorotate dehydrogenase (quinone), mitochondrial (Plasmodium falciparum (isolate 3D7)), sequence (Q08210 whole entry, looked up): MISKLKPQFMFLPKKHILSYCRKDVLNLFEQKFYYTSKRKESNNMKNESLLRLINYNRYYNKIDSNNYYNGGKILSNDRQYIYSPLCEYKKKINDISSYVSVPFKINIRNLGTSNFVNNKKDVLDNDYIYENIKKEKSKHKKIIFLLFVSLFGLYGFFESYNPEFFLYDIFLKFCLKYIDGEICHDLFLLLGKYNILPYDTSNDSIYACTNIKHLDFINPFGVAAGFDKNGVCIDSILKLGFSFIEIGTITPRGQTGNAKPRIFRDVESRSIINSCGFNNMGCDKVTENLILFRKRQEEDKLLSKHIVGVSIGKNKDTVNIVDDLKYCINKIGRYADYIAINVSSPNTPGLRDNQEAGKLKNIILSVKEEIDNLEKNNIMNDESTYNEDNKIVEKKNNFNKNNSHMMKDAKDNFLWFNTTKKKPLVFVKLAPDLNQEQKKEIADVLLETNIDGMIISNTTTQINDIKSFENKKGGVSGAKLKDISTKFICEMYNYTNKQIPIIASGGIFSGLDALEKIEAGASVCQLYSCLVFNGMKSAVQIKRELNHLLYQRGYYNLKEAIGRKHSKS

For `C/C=C/CN(C(=O)C#Cc1ccccc1)[C@H](CO[Si](C)(C)C(C)(C)C)c1ccccc1`, the z-score in experiment [1] is 0.704; in experiment [2] it was -0.161 (inactive); in experiment [3], 1.79 (inactive); in experiment [5] it was -0.966 (inactive); in experiment [6], -0.36 (inactive); in experiment [7], 2 (inactive). The z-score is 0.846 (inactive) in [8]; 3.51 in experiment [9]; -2.04 in experiment [12]; 1.99 (inactive) in [13]; -0.288 (inactive) in experiment [14]; -0.0994 (inactive) in experiment [15]. Besides, the composite z-score in experiment [4] is -3.11 (inactive); in experiment [10] it was -0.193; in [11], -0.617 (inactive); with XIP peptide (Xip251-270), -0.109.
For `C=CCC(OC(C)=O)[C@@H]1[C@@H](N(Cc2cc3ccccc3o2)C(=O)Cc2ccc(OC)cc2)c2cc(OCCCO)ccc2N1C(=O)Cc1ccc2ccccc2c1` (some centres not stated), the z-score was -1.22 in experiment [1]; -0.379 (inactive) in experiment [2]; 0.499 (inactive) in experiment [3]; -0.17 (inactive) in experiment [5]; 0.101 (inactive) in [6]; -0.529 (inactive) in [7]. Also, the z-score is -0.94 (inactive) in [8]; -0.216 in [9]; -2.15 in [12]; -1.62 (inactive) in experiment [13]; 0.405 (inactive) in experiment [14]; 0.517 (inactive) in experiment [15]. The composite z-score in experiment [4] was 0.65 (inactive); in experiment [10], 0.308; in [11], -0.324 (inactive); in the experiment on XIP peptide (Xip251-270), -0.375.
`CC(C)(C)OC(=O)CC[C@]1(C(N)=O)N=C(c2ccc(OCCCO)cc2)O[C@H]1c1ccccc1CN=[N+]=[N-]`: the z-score is 0.0283 in experiment [1]; 0.632 (inactive) in [2]; 0.455 (inactive) in [3]; -0.568 (inactive) in experiment [5]; 1.55 (inactive) in experiment [6]; 2.09 (inactive) in experiment [7]. The z-score in [8] was 0.64 (inactive); in [9], 0.282; in experiment [12] it was -0.176; in experiment [13], -4.12 (inactive); in [14] it was -0.198 (inactive); in experiment [15] it was 0.0796 (inactive). For the same compound, the composite z-score is 0.369 (inactive) in [4], 0.108 in [10], -0.226 (inactive) in experiment [11] and 0.819 with XIP peptide (Xip251-270).
Regarding `CC1(C)OC[C@@]23C=C(Br)[C@@H](C[C@H]12)[C@@]1(CO1)C3=O`, the z-score was -0.0972 in experiment [1]; -1.2 (inactive) in [2]; 0.0059 (inactive) in experiment [3]; -0.0582 (inactive) in experiment [5]; 0.617 (inactive) in experiment [6]; -0.509 (inactive) in experiment [7]. Further, the z-score is -0.457 (inactive) in [8]; 0.325 in experiment [9]; 1.96 in experiment [12]; 0.26 (inactive) in experiment [13]; -0.54 (inactive) in experiment [14]; -0.682 (inactive) in experiment [15]. Further, the composite z-score in experiment [4] was 0.253 (inactive); in [10], -0.02; in experiment [11], -0.319 (inactive); in the experiment on XIP peptide (Xip251-270), 0.0841.
Consider `O=C1N(CCS(=O)(=O)c2ccccc2)c2ccccc2[C@@H]2OC(c3ccc(OCCCO)cc3)=N[C@]12CCS(=O)(=O)c1ccccc1`, for which the z-score in [1] was 0.546; in experiment [2] it was 1.24 (inactive); in experiment [3], -0.0861 (inactive); in experiment [5], 1.73 (inactive); in experiment [6], 1.8 (inactive); in experiment [7], 0.481 (inactive). Further, the z-score in experiment [8] was -0.468 (inactive); in [9], -0.63; in [12], -2.18; in experiment [13], 0.806 (inactive); in experiment [14], 0.38 (inactive); in experiment [15], 0.682 (inactive). Moreover, the composite z-score in [4] was -0.038 (inactive); in experiment [10], -0.265; in experiment [11] it was 3.92 (inactive); in the experiment on XIP peptide (Xip251-270), 0.83.
As to `CCN(CC)c1ccc(N2CC=CC34O[C@@H]5C=CCOC(=O)[C@@H]5[C@H]3C(=O)N(CCO)[C@@H]4C2=O)cc1` (some centres not stated), the z-score in experiment [1] was 0.534; in experiment [2], -0.0592 (inactive); in experiment [3], 0.762 (inactive); in experiment [5] it was -0.978 (inactive); in experiment [6], 0.964 (inactive); in experiment [7], 1.15 (inactive). The z-score in [8] was 1.36 (inactive); in [9] it was 0.828; in [12] it was 0.738; in experiment [13], -4.9 (inactive); in [14], -0.52 (inactive); in [15], -0.456 (inactive). In addition, the composite z-score in [4] was -0.675 (inactive); in experiment [10] it was 0.147; in experiment [11] it was -0.228 (inactive); in the experiment on XIP peptide (Xip251-270) it was -1.29.
As for `CCCCCN1CC=CC23O[C@@H]4C=CCOC(=O)[C@@H]4[C@H]2C(=O)N(CCCCCO)[C@@H]3C1=O` (some centres not stated), the z-score in experiment [1] was 0.773; in [2], -0.284 (inactive); in [3], -0.295 (inactive); in experiment [5] it was 0.441 (inactive); in [6], -0.196 (inactive); in experiment [7], -0.151 (inactive). Also, the z-score in experiment [8] was -0.352 (inactive); in experiment [9], 0.0715; in [12], -0.423; in experiment [13], -3.88 (inactive); in experiment [14] it was -0.845 (inactive); in experiment [15] it was -0.498 (inactive). In addition, the composite z-score in experiment [4] is -1.09 (inactive); in experiment [10] it was -0.244; in experiment [11], 0.213 (inactive); with XIP peptide (Xip251-270), -0.228.
